# Source: PubChem BioAssay (Tox21)
# “And” between values parts separate entries of the source, which are not always exact repeats. Equal entries are not always repeated. More than one record can exist for a structure, and the calls need not agree. The source made the active and inactive calls. A call without a number means that no potency is given here. Unless noted, calls follow the shape of the dose curve; as a rule, active = well fitted curve in the direction sought with a large enough effect in the repeat runs; inconclusive = weak or mixed curves; inactive = no such curve, though single readings can be large; an effect the other way counts as inactive or inconclusive.
# Legend:
# [1] = qHTS assay to identify small molecule antagonists of the glucocorticoid receptor (GR) signaling pathway - cell viability counter screen (AID 720693); settings: GR-bla HeLa viability, CellTiter-Glo luminescence, 18 h, with 5 nM dexamethasone present; series mostly up to 58.5 µM; also: nearly all actives have a fitted effect of over 55% in size
# [2] = qHTS assay for identifying genotoxic compounds that show differential cytotoxicity against isogenic chicken DT40 cell lines with known DNA damage response pathways - wild type cell line (AID 743012); settings: DT40 wild type chicken cells viability, CellTiter-Glo, 40 h; series mostly up to 68.4 µM; also: nearly all actives have a fitted effect of over 60% in size; also: potency is read from the fitted curve at half-maximal effect
# In short: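 300 wt DT40 cells/well; cpd (DMSO) pintool-transferred after ~0.5 h at 37 C/5% CO2; 40 h incubation; CellTiter-Glo added, 30 min RT; luminescence read.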
# [3] = qHTS assay for identifying genotoxic compounds that show differential cytotoxicity against isogenic chicken DT40 cell lines with known DNA damage response pathways - Rad54/Ku70 mutant cell line (AID 743015); settings: DT40 Rad54/Ku70 mutant viability, CellTiter-Glo, 40 h; series mostly up to 66.8 µM; also: nearly all actives have a fitted effect of over 60% in size; also: potency is read from the fitted curve at half-maximal effect
# [4] = target: Androgen receptor (Homo sapiens) (UniProt P10275); test: qHTS assay to identify small molecule antagonists of the androgen receptor (AR) signaling pathway (AID 743035; active = well fitted inhibition curve with a large enough effect in the signal ratio in the repeat runs, not every such curve was filed as active; inconclusive = weak or mixed curves, or effect the other way; inactive = no such curve, though single readings can be large or run the other way; the % refers to the signal ratio); settings: HEK293 AR-UAS-bla, R1881-stimulated, beta-lactamase FRET, 16 h; series mostly up to 58.5 µM
# Sequence of Androgen receptor (Homo sapiens) (P10275 whole entry, looked up): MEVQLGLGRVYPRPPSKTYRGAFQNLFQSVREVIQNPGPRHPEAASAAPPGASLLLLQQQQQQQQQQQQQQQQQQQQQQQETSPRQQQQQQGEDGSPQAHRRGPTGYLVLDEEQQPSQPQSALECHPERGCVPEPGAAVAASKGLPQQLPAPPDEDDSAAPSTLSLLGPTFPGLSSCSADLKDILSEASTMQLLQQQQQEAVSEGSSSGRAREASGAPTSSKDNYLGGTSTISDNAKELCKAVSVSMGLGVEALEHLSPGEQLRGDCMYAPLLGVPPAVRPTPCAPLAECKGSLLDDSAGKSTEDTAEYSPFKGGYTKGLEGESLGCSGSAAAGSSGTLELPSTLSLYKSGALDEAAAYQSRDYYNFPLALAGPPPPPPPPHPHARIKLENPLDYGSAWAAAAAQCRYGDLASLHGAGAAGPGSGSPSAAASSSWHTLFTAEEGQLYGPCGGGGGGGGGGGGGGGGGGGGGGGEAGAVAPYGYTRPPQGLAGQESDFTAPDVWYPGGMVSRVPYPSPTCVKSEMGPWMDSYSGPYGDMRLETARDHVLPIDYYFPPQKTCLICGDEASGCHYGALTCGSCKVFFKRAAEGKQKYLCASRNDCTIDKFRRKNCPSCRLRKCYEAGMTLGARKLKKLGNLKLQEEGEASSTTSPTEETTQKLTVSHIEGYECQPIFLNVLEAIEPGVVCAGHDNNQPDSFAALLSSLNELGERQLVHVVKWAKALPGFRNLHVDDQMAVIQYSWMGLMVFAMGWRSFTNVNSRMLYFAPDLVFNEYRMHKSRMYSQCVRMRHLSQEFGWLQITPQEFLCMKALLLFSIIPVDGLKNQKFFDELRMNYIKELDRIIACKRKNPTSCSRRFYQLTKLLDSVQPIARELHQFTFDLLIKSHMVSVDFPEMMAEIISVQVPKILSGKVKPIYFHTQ
# In short: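 In this cell-based reporter screen, compounds were tested in concentration series against R1881-activated HEK293 cells expressing beta-lactamase under UAS control; after 16 h at 37C, FRET substrate was added and fluorescence read 2 h later.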
# [5] = target: Androgen receptor (Homo sapiens) (UniProt P10275); test: qHTS assay to identify small molecule agonists of the androgen receptor (AR) signaling pathway (AID 743036; active = well fitted activation curve with a large enough effect in the signal ratio in the repeat runs, with a control signal flat, not every such curve was filed as active; inconclusive = weak or mixed curves, or effect the other way; inactive = no such curve, though single readings can be large or run the other way; the % refers to the signal ratio); settings: HEK293 AR-UAS-bla GripTite, beta-lactamase FRET ratio, 16 h; series mostly up to 62.4 µM
# In short: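 In this Tox21 qHTS, 2,000 HEK293 AR-bla cells per well were incubated with compounds for 16 h at 37C and 5% CO2. Fluorescence intensity was recorded 2 h after adding LiveBLAzer B/G FRET substrate at room temperature.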
# [6] = target: Androgen receptor (Homo sapiens) (UniProt P10275); test: qHTS assay to identify small molecule agonists of the androgen receptor (AR) signaling pathway using the MDA cell line (AID 743040; also: nearly all actives have a fitted effect of over 20% in size); settings: MDA-kb2 AR-luc cells, MMTV luciferase, 16 h, stronger effect = higher value; series mostly up to 70.3 µM
# In short: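 Luciferase agonist assay: 16 h compound exposure at 37C without CO2 in MDA-kb2 AR-luc cells, whose MMTV promoter responds to both AR and GR. Luminescence measured after 30 min room-temperature incubation with ONE-Glo.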
# [7] = qHTS assay to identify small molecule antagonists of the androgen receptor (AR) signaling pathway using the MDA cell line - cell viability counter screen (AID 743041; also: nearly all actives have a fitted effect of over 45% in size); settings: MDA-kb2 viability, CellTiter-Fluor, 16 h, cells co-treated with R1881 androgen agonist; series mostly up to 70.3 µM
# In short: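 Viability read by CellTiter-Fluor fluorescence in the same wells as the antagonist screen, added after 15.5 h of a 16 h, 37C exposure. Human breast carcinoma MDA-kb2 AR-luc cells, compounds co-dosed with agonist R1881.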
# [8] = target: Androgen receptor (Homo sapiens) (UniProt P10275); test: qHTS assay to identify small molecule antagonists of the androgen receptor (AR) signaling pathway using the MDA cell line (AID 743042; also: nearly all actives have a fitted effect of over 55% in size); settings: MDA-kb2 AR-luc, MMTV luciferase, R1881 antagonist, 16 h; series mostly up to 70.3 µM
# In short: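 Antagonist mode: compounds plus R1881 agonist added to MDA-kb2 AR-luc cells, incubated 16 h at 37C. Luciferase reporter luminescence quantified, with multiplexed CellTiter-Fluor readout for cell viability.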
# [9] = qHTS assay to identify small molecule antagonists of the thyroid receptor (TR) signaling pathway (AID 743065); settings: GH3.TRE-Luc, T3-stimulated luciferase inhibition, 23.5 h; series mostly up to 70.3 µM; also: nearly all actives have a fitted effect of over 55% in size; also: potency is read from the fitted curve at half-maximal effect
# In short: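 Antagonism measured as loss of luciferase signal in GH3 cells stably carrying a TRE-luciferase reporter, co-treated with compound and T3 (1 nM final) for 23.5 h at 37 C. Viability was read in the same well by CellTiter-Fluor.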
# [10] = tested on: thyroid hormone receptor (rat, GH3 cells); test: qHTS assay to identify small molecule agonists of the thyroid receptor (TR) signaling pathway (AID 743066; calls by dose curve); settings: GH3.TRE-Luc cells, TR agonist luciferase, 24 h; series mostly up to 83.9 µM
# [11] = qHTS assay to identify small molecule antagonists of the estrogen receptor alpha (ER-alpha) signaling pathway - cell viability counter screen (AID 743074; calls by dose curve;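 also: HEK293 cells carrying ER-alpha-UAS-bla reporter stimulated with 17beta-estradiol; nearly all actives have a fitted effect of over 45% in size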; also: potency is read from the fitted curve at half-maximal effect); settings: ERalpha-bla HEK293 viability, CellTiter-Glo luminescence, 18 h; series mostly up to 69.4 µM
# [12] = qHTS assay to identify small molecule antagonists of the estrogen receptor alpha (ER-alpha) signaling pathway using the BG1 cell line - cell viability counter screen (AID 743081); settings: BG1Luc4E2 viability, CellTiter-Fluor, 22 h; series mostly up to 70.3 µM;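 also: compound given together with 17beta-estradiol as the ER stimulus; nearly all actives have a fitted effect of over 45% in size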; also: potency is read from the fitted curve at half-maximal effect
# [13] = target: Aromatase (Homo sapiens) (UniProt P11511); test: qHTS assay to identify aromatase inhibitors (AID 743083); settings: MCF-7 aro ERE, testosterone-driven ERE luciferase, 24 h; series mostly up to 70.3 µM; also: nearly all actives have a fitted effect of over 55% in size; also: potency is read from the fitted curve at half-maximal effect
# Sequence of Aromatase (Homo sapiens) (P11511 whole entry, looked up): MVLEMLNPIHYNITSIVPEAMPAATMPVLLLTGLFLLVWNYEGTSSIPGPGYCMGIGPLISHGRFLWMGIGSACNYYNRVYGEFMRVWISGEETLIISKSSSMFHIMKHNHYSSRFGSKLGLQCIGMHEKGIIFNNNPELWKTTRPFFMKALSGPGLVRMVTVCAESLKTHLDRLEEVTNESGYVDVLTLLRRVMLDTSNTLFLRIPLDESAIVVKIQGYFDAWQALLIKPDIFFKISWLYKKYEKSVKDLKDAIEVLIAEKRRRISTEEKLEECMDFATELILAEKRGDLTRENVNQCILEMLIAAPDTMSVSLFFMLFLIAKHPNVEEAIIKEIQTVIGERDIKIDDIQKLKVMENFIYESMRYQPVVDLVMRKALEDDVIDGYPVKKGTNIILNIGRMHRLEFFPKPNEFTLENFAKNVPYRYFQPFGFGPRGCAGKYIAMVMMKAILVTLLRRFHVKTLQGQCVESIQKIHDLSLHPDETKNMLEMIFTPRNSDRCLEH
# [14] = qHTS assay to identify small molecule antagonists of the androgen receptor (AR) signaling pathway - cell viability counter screen (AID 743033; also: nearly all actives have a fitted effect of over 45% in size; also: potency is read from the fitted curve at half-maximal effect); settings: AR-bla HEK293 viability, CellTiter-Glo luminescence, 16 h; series mostly up to 58.5 µM
# [15] = qHTS assay to identify small molecule antagonists of the thyroid receptor (TR) signaling pathway - cell viability counter screen (AID 743064); settings: GH3.TRE-Luc viability, CellTiter-Fluor, 24 h; series mostly up to 70.3 µM; also: nearly all actives have a fitted effect of over 50% in size; also: potency is read from the fitted curve at half-maximal effect
# In short: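 Counter screen for cytotoxicity: compound plus T3 (1 nM final) on GH3.TRE-Luc cells, 23.5 h at 37 °C, then fluorescence viability readout with CellTiter-Fluor.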
# [16] = target: Estrogen receptor (Homo sapiens) (UniProt P03372); test: qHTS assay to identify small molecule antagonists of the estrogen receptor alpha (ER-alpha) signaling pathway (AID 743069; active = well fitted curve in the direction sought with a large enough effect in the signal ratio in the repeat runs, not every such curve was filed as active; inconclusive = weak or mixed curves, or effect the other way; inactive = no such curve, though single readings can be large or run the other way; the % refers to the signal ratio); settings: HEK293 ER-alpha-UAS-bla, beta-lactamase ratio, antagonist mode; series mostly up to 69.4 µM
# Sequence of Estrogen receptor (Homo sapiens) (P03372 whole entry, looked up): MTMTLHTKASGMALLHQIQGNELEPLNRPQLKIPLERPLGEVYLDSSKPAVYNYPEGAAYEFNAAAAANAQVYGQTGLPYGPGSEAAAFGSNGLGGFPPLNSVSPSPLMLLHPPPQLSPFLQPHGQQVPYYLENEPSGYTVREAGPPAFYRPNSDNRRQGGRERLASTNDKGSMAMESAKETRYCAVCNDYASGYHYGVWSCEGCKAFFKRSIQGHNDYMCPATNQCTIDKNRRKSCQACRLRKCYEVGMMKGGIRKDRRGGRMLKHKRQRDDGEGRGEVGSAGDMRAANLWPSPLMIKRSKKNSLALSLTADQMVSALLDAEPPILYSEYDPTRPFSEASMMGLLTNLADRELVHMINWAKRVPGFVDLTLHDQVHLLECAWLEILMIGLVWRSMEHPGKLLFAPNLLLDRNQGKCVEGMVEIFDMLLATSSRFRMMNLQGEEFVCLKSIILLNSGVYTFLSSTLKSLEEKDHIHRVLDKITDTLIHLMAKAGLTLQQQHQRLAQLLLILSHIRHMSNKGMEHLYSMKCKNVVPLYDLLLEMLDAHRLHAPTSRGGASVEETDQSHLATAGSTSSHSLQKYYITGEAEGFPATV
# In short: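 Antagonist mode: compounds in DMSO were co-added with 17beta-estradiol to ER-alpha-bla HEK293 cells (2% charcoal-stripped serum) and left 18 h at 37C. Reporter inhibition was measured as FRET fluorescence after 2 h LiveBLAzer substrate at room temperature.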
# [17] = target: Estrogen receptor (Homo sapiens) (UniProt P03372); test: qHTS assay to identify small molecule agonists of the estrogen receptor alpha (ER-alpha) signaling pathway (AID 743075; calls by dose curve;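 also: HEK293 GripTite cells with ER-alpha and UAS-driven beta-lactamase reporter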; also: potency is read from the fitted curve at half-maximal effect); settings: HEK293 ER-alpha-UAS-bla, beta-lactamase FRET ratio, 18 h; series mostly up to 70.1 µM
# [18] = target: Estrogen receptor (Homo sapiens) (UniProt P03372); test: qHTS assay to identify small molecule agonists of the estrogen receptor alpha (ER-alpha) signaling pathway using the BG1 cell line (AID 743079); settings: BG1Luc4E2 cells, ERE-luciferase agonist, 22 h; series mostly up to 70.3 µM; also: nearly all actives have a fitted effect of over 20% in size
# [19] = qHTS assay to identify small molecule antagonists of the estrogen receptor alpha (ER-alpha) signaling pathway using the BG1 cell line (AID 743080; calls by dose curve;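 also: BG1 cells stimulated with 17beta-estradiol alongside compound; nearly all actives have a fitted effect of over 25% in size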; also: potency is read from the fitted curve at half-maximal effect); settings: BG1Luc4E2 ERE-luciferase antagonist mode, luminescence; series mostly up to 70.3 µM
# In short: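 Luminescence from a 4×ERE-luciferase reporter in BG1-Luc-4E2 cells served as read-out. Cells, pre-cultured 5 days in stripped-serum phenol-red-free medium, were exposed to compound with 17beta-estradiol co-stimulation for 21.5 h at 37 C.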
# [20] = qHTS assay for identifying genotoxic compounds that show differential cytotoxicity against isogenic chicken DT40 cell lines with known DNA damage response pathways - Rev3 mutant cell line (AID 743014); settings: chicken DT40 Rev3-/- viability, CellTiter-Glo, 40 h; series mostly up to 68.4 µM; also: nearly all actives have a fitted effect of over 55% in size; also: potency is read from the fitted curve at half-maximal effect
Compound,Potency [1],Potency [2],Potency [3],outcome [4],outcome [5],outcome [6],Potency [7],outcome [8],Potency [9],outcome [10],Potency [11],Potency [12],Potency [13],Potency [14],Potency [15],Potency [16],Potency [17],Potency [18],Potency [19],Potency [20]
CCCCC(CC)COC(=O)/C=C\C(=O)OCC(CC)CCCC (configuration not stated),inactive,inactive,inactive,inactive,inactive,inactive,inactive,inactive,inactive,inactive,inactive,inactive,inactive,–,–,–,–,–,–,–
OCC#CCO,inactive,inactive and 54.5 µM (active),inactive and 48.6 µM (active),–,–,–,inactive,–,–,inactive,–,inactive,inactive,–,–,–,–,–,–,–
Cc1cc(O)cc(C)c1Cl,inactive,inactive,inactive,–,–,–,inactive,–,inactive,inactive,inactive,inactive,inactive,inactive,inactive,–,–,–,–,–
CCOC(=O)/C=C\C(=O)OCC,inactive,inactive,inactive,–,–,–,inactive,–,–,–,inactive,inactive,inactive,inactive,–,inactive,inactive,inactive,inactive,–
CCOC(=O)[C@H](CCc1ccccc1)N[C@@H](C)C(=O)N1Cc2ccccc2C[C@H]1C(=O)O,inactive,inactive,inactive,–,–,–,inactive,–,inactive,inactive,inactive,inactive,inactive,inactive,–,inactive,inactive,inactive,inactive,–
O=[N+]([O-])c1cc(N(CCO)CCO)ccc1NCCO,inactive,–,–,inactive,inactive,inactive,–,–,–,inactive,inactive,48.5 µM (active),–,inactive,61 µM (active),inactive,inactive,inactive,–,–
CN(C)c1cccc(O)c1,inactive,–,inactive,–,–,–,inactive,–,inactive,inactive,inactive,inactive,inactive,inactive,inactive,–,–,–,–,inactive
C/C=C(C)/C=C/C=C(C)C,inactive,61.1 µM (active),54.5 µM (active),–,–,–,inactive,–,–,inactive,inactive,inactive,inactive,inactive,–,–,–,–,–,–
CC1(C)O[C@@H]2C[C@H]3[C@@H]4C[C@H](F)C5=CC(=O)CC[C@]5(C)[C@H]4[C@@H](O)C[C@]3(C)[C@]2(C(=O)CO)O1,inactive,inactive,inactive,–,–,–,inactive,–,inactive,inactive,inactive,inactive,inactive,–,inactive,–,–,inactive,–,–
O=C1O[C@H](CO)[C@@H](O)[C@H](O)[C@H]1O,inactive,inactive,inactive,–,–,–,inactive,–,–,–,inactive,inactive,inactive,–,inactive,inactive,inactive,inactive,inactive,–
O=c1c(-c2ccc(O)cc2)coc2cc(O)ccc12,inactive,–,inactive,–,–,inactive,inactive,inactive,–,–,–,inactive,inactive,inactive,–,inactive,–,–,–,inactive
OCC1CCCO1 (configuration not stated),inactive,inactive,inactive,–,inactive,inactive,inactive,inactive,–,–,inactive,inactive,inactive,–,–,inactive,inactive,inactive,inactive,–
C=C1CC[C@H](O)CC1=C/C=C1\CCC[C@]2(C)[C@@H]([C@H](C)/C=C/[C@H](C)C(C)C)CC[C@@H]12,–,10.6 µM (active) and 13.6 µM (active) and 30.6 µM (active),13.3 µM (active) and 13.6 µM (active) and 27.3 µM (active),–,–,–,inactive,–,26.6 µM (active) and 54 µM (active) and 54.5 µM (active),inactive,54.5 µM (active) and 54.9 µM (active),inactive,inactive and 61.1 µM (active),–,60.6 µM (active),–,–,–,–,–
CCCCCCCCCCCCN,inactive,inactive and 15.4 µM (active),inactive and 19.3 µM (active),–,–,–,–,–,–,inactive,inactive and 54.9 µM (active),inactive,61.1 µM (active),inactive and 54.9 µM (active),inactive and 24.3 µM (active),–,–,–,–,–
O=C1CCCCC1,inactive,inactive,inactive,inactive,inactive,inactive,inactive,inactive,inactive,inactive,–,inactive,inactive,–,inactive,inactive,inactive,inactive,inactive,–
NC(=O)/N=N/C(N)=O,inactive,inactive,inactive,–,–,–,inactive,–,inactive,inactive,–,inactive,inactive,inactive,–,inactive,inactive,inactive,inactive,–
C[C@@H](O)[C@H]1C(=O)N2C(C(=O)O)=C(S[C@@H]3CN[C@H](C(=O)N(C)C)C3)[C@H](C)[C@H]12,inactive,inactive,inactive,–,–,–,inactive,–,inactive,inactive,inactive,inactive,inactive,inactive,inactive,–,–,–,–,–
NC(=O)NNc1ccccc1,inactive,–,–,–,–,–,inactive,–,inactive,inactive,inactive,inactive,inactive,–,inactive,–,–,–,–,–
CC1=CC[C@H]2C[C@@H]1C2(C)C,inactive,inactive,inactive,–,–,–,inactive,–,inactive,inactive,inactive,inactive,inactive,–,–,inactive,inactive,inactive,inactive,–
Cc1ccc(N)c(S(=O)(=O)O)c1,inactive,inactive,inactive,–,–,–,inactive,–,inactive,inactive,inactive,inactive,inactive,–,–,–,–,–,–,–
CC1COc2ccccc2N1C(=O)C(Cl)Cl (configuration not stated),inactive,–,61 µM (active) and 38.5 µM (active),–,–,–,–,–,8.62 µM (active) and 15.3 µM (active),inactive,inactive,inactive,61 µM (active) and inactive,inactive,9.67 µM (active) and 19.3 µM (active),inactive,24.5 µM [inconclusive] (active),inactive,30.6 µM (active) and 68.5 µM (active),30.6 µM (active) and 24.3 µM (active)
CCOC(=O)C1OC1c1ccccc1 (configuration not stated),inactive,inactive,inactive,–,–,–,inactive,–,–,inactive,inactive,inactive,inactive,–,–,–,–,–,–,–
CCCCCCCCCCC=CC1CC(=O)OC1=O (configuration not stated),inactive,inactive,inactive,–,–,–,inactive,–,–,inactive,inactive,inactive,–,–,–,–,–,–,–,–
CCc1ccccc1O,inactive,inactive,inactive,–,–,–,inactive,–,inactive,inactive,–,inactive,inactive,–,inactive,inactive,inactive,inactive,inactive,–
C=C(C)C(=O)OCC(CC)(COC(=O)C(=C)C)COC(=O)C(=C)C,inactive,inactive,–,–,–,–,inactive,–,inactive,inactive,–,inactive,inactive,inactive,–,–,–,–,–,–
CC[Si](OC(C)=O)(OC(C)=O)OC(C)=O,inactive,inactive,inactive,–,–,–,inactive,–,inactive,inactive,inactive,inactive,inactive,inactive,–,inactive,inactive,inactive,inactive,–
C[C@@H]1O[C@@H](OC[C@H]2O[C@@H](Oc3c(-c4ccc(O)c(O)c4)oc4cc(O)cc(O)c4c3=O)[C@H](O)[C@@H](O)[C@@H]2O)[C@H](O)[C@H](O)[C@H]1O,inactive,inactive,inactive,inactive,inactive,inactive,inactive,inactive,inactive,inactive,inactive,inactive,inactive,–,–,–,–,–,–,–
